The list is not random: actives were taken first. Their share in the collection is about 1.8%.
697 NFkB inh – inhibitors of the PMA/ionomycin-induced NF-kB reporter in 697 B cells. hit rate 0.33% among 330,000. inhibition, % at 4 µM. 697 B-cell NF-kB luciferase reporter, 16 h. AID 435022; in the data active = inhibition above about 35%
Beta apoptosis – blocks beta cell apoptosis. INS-1E cytokine-induced death, ATP luminescence, 48 h; percent of positive-control rescue, neutral wells zero. protection from apoptosis, % (test concentration not listed). hit rate 0.8% among 300,000. AID 435005;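 active = Every replicate reaches about 75%, or at least half do and their mean reaches it too, limit read from the data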;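 note: 0% = cytokine-treated negative control wells and 100% = positive control rescue; higher means more ATP so stronger rescue from cytokine killing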
Gli-Sufu block – antagonists of Gli-Sufu signaling | AID 588413 | inhibition, % at 5 µM | Sufu-KO-LIGHT fibroblasts, Gli luciferase reporter luminescence | hit rate 0.74% among 340,000;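 active = inhibition above about 55%, limit read from the data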;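 note: 0% = DMSO-treated cells and 100% = wells with medium but no cells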
Jurkat NFkB inh – inhibitors of the PMA/ionomycin-induced NF-kB reporter in Jurkat cells | AID 435003 | inhibition, % at 4 µM | hit rate 0.53% among 330,000 | PMA/ionomycin-induced NF-kB luciferase reporter, luminescence; in the data active = inhibition above about 50%
Gli-Sufu confirm – confirmation of Gli-SUFU pathway antagonists; shares compounds with Gli-Sufu block; Sufu-KO-LIGHT cells, Gli luciferase reporter, luminescence; inhibition, % at 5 µM; hit rate 40% among 2,500; AID 602428;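 active = mean inhibition at 5 µM reaching about 45%, limit read from the data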;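 note: plate controls were DMSO-treated cells for no effect and wells lacking cells for full effect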
SufuKO cytotox – cytotoxic in Gli-SUFU antagonist counter-screen | Sufu-KO-LIGHT cells cytotoxicity, ATP luminescence | cytotoxicity, % at 5 µM | AID 651994 | shares compounds with Gli-Sufu block | hit rate 32% among 2,500;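 active = mean cytotoxicity at 5 µM above about 25%, limit read from the data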;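 note: cells exposed to compound overnight for roughly 16 to 18 hours; plate controls were DMSO wells with cells for no effect and medium without cells for full effect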
Wnt3a cs – inhibits Wnt3a reporter, counter-screen for Gli-SUFU antagonists; shares compounds with Gli-Sufu block; Wnt-LIGHT cells, Wnt3a-driven luciferase reporter, luminescence; inhibition, % at 6.25 µM; hit rate 20% among 2,500;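 active = mean inhibition above about 25%, limit read from the data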
Numbers without * were called inactive; . = no result shown.

SMILES | 697 NFkB inh | Beta apoptosis | Gli-Sufu block | Jurkat NFkB inh | Gli-Sufu confirm | SufuKO cytotox | Wnt3a cs
OC(c1ccccc1)(c1ccc(Cl)cc1)C1CN2CCC1CC2 (stereo not given) | -9.6 | -2.3 | 58.3* | -3.8 | 26.6 | 21.6 | -43.5
O=Cc1cn(Cc2ccccc2F)c2ccccc12 | 13.7 | 0.5 | 2.7 | 8.2 | . | . | .
O=C(OC1CCN(CCCl)CC1)C(c1ccccc1)c1ccccc1 | 12.9 | -5.2 | -2.5 | 0.6 | . | . | .
CCC(C)NC(=O)CCC(=O)OC1O[C@H]2OC3(C)CC[C@H]4[C@H](C)CCC(C1C)C24OO3 (stereo not given in full) | . | 33.3 | 79.1* | . | 84.2* | 22.4 | 25.5*
Cc1ccc(N2C(=O)NC(=O)/C(=C\c3cc(C)n(-c4sc5c(c4C#N)CCCC5)c3C)C2=O)cc1 | -2.8 | 1.9 | 58.7* | -1.9 | 53.0* | 42.3* | -44.6
CCOc1ccc(-c2cc(C)[n+](CCO)c(-c3ccc(OCC)cc3)c2)cc1 | -16.9 | 36.5 | 64.2* | 22.8 | 60.4* | 34.2* | -46.9
C/C(=N\Nc1cccc2ccccc12)c1c(O)n(Cc2ccccc2)c(=O)[nH]c1=O | -7.0 | 2.8 | 56.5* | 10.7 | 17.6 | 11.6 | -6.7
CCOc1cccc(N2C(=O)/C(=C/c3ccco3)C(=O)NC2=S)c1 | -7.4 | -3.8 | 55.4* | 0.7 | 11.8 | -0.1 | 5.3
CC1CN=C(NCCc2ccccc2)S1 (stereo not given) | -28.3 | -1.6 | 7.5 | -1.0 | . | . | .
CC1=CC2OC3CC4OC(=O)C=CC=CC(=O)OCCC(C)C(O)C(=O)OCC2(CC1O)C4(C)C31CO1 (stereo not given) | . | . | 88.1* | . | 96.1* | 81.8* | 103.9*
CCN(CC)c1ccc(N=Cc2c(O)n(-c3ccccc3)c(=O)[nH]c2=O)cc1 | 0.1 | -6.1 | -2.2 | 4.0 | . | . | .
COc1cc2c(cc1OC)C1C(=O)c3ccc4c(c3OC1CO2)CC(C(C)C)O4 (stereo not given) | . | . | 85.2* | . | 89.3* | 46.9* | 37.3*
CC(NCc1ccccc1C(F)(F)F)C(O)c1ccccc1 (stereo not given) | 5.3 | -2.4 | -13.3 | 6.2 | . | . | .
CSc1ncc(Cl)c(C(=O)O)n1 | 14.8 | -9.7 | 54.5 | 8.8 | 34.3 | -4.4 | 10.7
CC(=O)c1cn(Cc2ccccc2F)c2ccccc12 | 10.8 | . | 59.4* | 38.3 | 48.7* | 36.5* | 19.0
CC[C@@]1(O)C(=O)OCc2c1cc1n(c2=O)Cc2cc3c(NC(=O)CN)cccc3nc2-1 | -132.0 | 71.3 | 30.6 | 49.2 | . | . | .
CCOc1ccc(-n2c(O)c(C=Nc3ccc(N(CC)CC)cc3)c(=O)[nH]c2=O)cc1 | -33.3 | . | 97.4* | 10.5 | 10.9 | 16.7 | -11.8
Cc1c(N=Cc2c(O)n(Cc3ccc(F)cc3)c(=O)[nH]c2=O)c(=O)n(-c2ccccc2)n1C | 20.9 | -4.0 | 63.0* | 13.9 | 22.7 | 3.6 | -25.6
CNC(=O)Oc1ccccc1OC(C)C | . | . | -9.1 | . | . | . | .
O=c1[nH]c(=S)n(Cc2ccc(F)cc2)c(O)c1C=NCc1cccnc1 | -12.6 | -14.0 | 71.7* | -0.8 | 22.4 | -4.8 | -13.6
C1=C(c2c[nH]c3ccccc23)CCN(Cc2ccccc2)C1 | -19.7 | 0.3 | 55.1* | 40.8 | 19.7 | 19.6 | -50.1
CCCCNC(C)Cc1ccccc1 (stereo not given) | 0.0 | . | -15.2 | -5.2 | . | . | .
CC(=O)NC(Cc1ccc(N(CCCl)CCCl)cc1)C(=O)NCC(=O)NCC(=O)O (stereo not given) | 9.7 | 9.5 | 53.2 | 4.5 | 18.6 | 3.8 | -1.7
O=C(c1ccncc1)C12CN3CN(CN(C3)C1)C2 | -26.6 | -4.4 | -12.6 | -30.6 | . | . | .
CC(C)n1c(O)c(C=NCc2ccccc2)c(=O)[nH]c1=S | 11.1 | -2.5 | -3.9 | 13.6 | . | . | .
SMILES | 697 NFkB inh | Beta apoptosis | Gli-Sufu block | Jurkat NFkB inh | Gli-Sufu confirm | SufuKO cytotox | Wnt3a cs
O=C1NC(=S)N(c2ccccc2)C(=O)/C1=C/c1ccco1 | -63.2 | -3.9 | 26.3 | -13.0 | . | . | .
CCOC(=O)CNC(=O)CNC(=O)C(Cc1ccc(N(CCCl)CCCl)cc1)NC(C)=O (stereo not given) | -0.9 | . | 15.9 | -2.5 | . | . | .
CC(C)C(=O)Nc1ccc(S(=O)(=O)N2CC3CC(C2)c2cccc(=O)n2C3)cc1 (stereo not given) | -1.6 | -7.7 | -2.4 | -14.9 | . | . | .
CCOP(=O)(CCP(=O)(OCC)OCC)OCC.C[CH2][Sn]([Cl])([Cl])[CH2]C | . | . | 63.4* | . | 62.5* | 13.5 | -25.5
Cc1cccnc1NC1=NCC(C)S1 (stereo not given) | -14.0 | . | -4.7 | -7.9 | . | . | .
N#CC(c1ccccc1)N1CCOCC1 (stereo not given) | -4.1 | -6.2 | 3.9 | -8.8 | . | . | .
C=CCCC1(C(C)C)C(=O)NC(=S)NC1=O | . | . | -21.3 | . | . | . | .
CCOC(C[n+]1c(-c2ccccc2)cc(C)cc1-c1ccccc1)OCC | 15.1 | 2.6 | 0.4 | 3.1 | . | . | .
CC[C@@H](O)C[C@H]1CCC[C@@]2(C[C@@H]3OC(=O)/C=C/[C@@](C)(O)[C@@H](O)[C@H](C)[C@@H](O)[C@H](OC4CCC(N(C)C)C(C)O4)[C@@H](O)[C@](C)(O)CCCCC/C=C/[C@@H]4CC(C)(C)O[C@@]4(O)C[C@H](O2)[C@H]3C)O1 (stereo not given in full) | . | . | 88.8* | . | 89.0* | 20.4 | 22.4
CCOP(=O)(OCC)C(O)c1cccc([N+](=O)[O-])c1 (stereo not given) | 10.3 | -5.8 | 57.5* | 10.5 | 12.2 | 25.0* | -34.5
N/C(=N\N=C\c1ccc(O)cc1O)N[N+](=O)[O-] | -28.8 | 0.7 | 55.3* | -31.0 | 14.4 | 15.2 | 42.1*
OC(c1ccccc1)(c1ccccc1)C1CN2CCC1CC2 (stereo not given) | -14.5 | -5.4 | 21.6 | -13.8 | . | . | .
CSc1ncc(Br)c(N2CC2)n1 | . | . | -0.7 | . | . | . | .
Cc1cc(-c2ccccc2)cc(-c2ccccc2)[n+]1CCc1ccccc1 | 32.6 | 133.0* | 91.7* | 42.5 | 91.9* | 47.5* | 73.0*
CCC1(OC(=O)CN)C(=O)OCc2c1cc1n(c2=O)Cc2cc3ccccc3nc2-1 (stereo not given) | . | 92.3* | 82.1* | . | 58.7* | 59.0* | -82.9
CCN1C(=O)NC(=O)/C(=C/c2cc(C)n(-c3sc(C)c(C)c3C#N)c2C)C1=O | 1.8 | 0.1 | 0.1 | 3.0 | . | . | .
Cc1cc(N(CCCl)CCCl)ccc1C=NNC(=O)c1cccnc1 | . | . | -13.6 | . | . | . | .

High-throughput results deposited in PubChem by several laboratories.
